Source: PubChem BioAssay (several laboratories)
MEKK3 PB1 HTS = modulators (inhibitors or enhancers) of MEK5 binding to human MEKK3 PB1 domain | Q99759 | bead-based flow cytometry, Alexa488-MEK5 binding to MEKK3; actives lie on both sides; 0 = blocked by unlabeled MEK5, 100 = vehicle | binding response (% of control), % at 10 µM | 1.4% of 290,000 active | AID 1529;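 active = binding response more than 3 SD above or below the average of its plate-row segment, actives on both sides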;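 also: Alexa488 bead fluorescence after subtracting the streptavidin-only scavenger bead signal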
Target sequence (Q99759 whole entry, looked up, the tested form may be a part): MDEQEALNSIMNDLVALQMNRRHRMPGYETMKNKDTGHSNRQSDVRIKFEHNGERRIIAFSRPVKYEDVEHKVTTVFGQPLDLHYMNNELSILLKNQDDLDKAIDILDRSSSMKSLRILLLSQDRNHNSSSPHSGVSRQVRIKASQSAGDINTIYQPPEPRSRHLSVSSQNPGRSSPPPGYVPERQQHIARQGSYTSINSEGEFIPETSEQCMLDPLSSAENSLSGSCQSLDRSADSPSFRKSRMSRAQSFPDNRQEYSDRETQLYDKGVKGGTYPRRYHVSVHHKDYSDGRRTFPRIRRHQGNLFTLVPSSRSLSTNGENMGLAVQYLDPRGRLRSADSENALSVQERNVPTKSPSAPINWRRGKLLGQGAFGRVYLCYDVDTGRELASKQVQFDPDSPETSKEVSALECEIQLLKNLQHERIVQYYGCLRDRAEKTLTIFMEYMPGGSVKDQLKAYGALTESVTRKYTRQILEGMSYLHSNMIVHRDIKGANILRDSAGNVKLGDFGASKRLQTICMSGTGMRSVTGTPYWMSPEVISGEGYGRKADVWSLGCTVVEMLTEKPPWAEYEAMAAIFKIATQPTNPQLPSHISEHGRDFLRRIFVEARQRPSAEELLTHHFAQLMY
NRP1-CendR mod = modulators of CendR peptide binding to human neuropilin-1; FAM-RPARPAR peptide binding to NRP-1, fluorescence polarization; O14786; 0.85% of 360,000 active; inhibition, % at 25 µM;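 active = inhibition or corrected inhibition above about 18%, plus a signal ratio from 0.5 to 1.5, limit read from the data, passing the limit was not always enough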
MEKK2 WT-MEK5 = raises or lowers MEK5 binding to wildtype human MEKK2 PB1 domain; Q9Y2U5; bead flow cytometry, Alexa488-MEK5 binding to MEKK2 WT; actives lie on both sides; binding response (% of control), % at 10 µM; 1.1% of 290,000 active; in the data active = binding response below about 67% or above about 130%
SKN-1 inh = inhibitors of C. elegans SKN-1 | 0.49% of 360,000 active | C. elegans VP596 Pgst-4::GFP/RFP ratio, acrylamide-induced, 24 h | inhibition, % at 21.8 µM;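 active = interference check ratio from 0.5 to 1.5 plus GFP to RFP signal ratio inhibition reaching or exceeding a fixed threshold, cut at about 30% in these data, passing the limit was not always enough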
MEKK2mut PB1 HTS = signal of MEK5 binding to mutant human MEKK2 PB1 domain; bead flow cytometry, Alexa488-MEK5 binding to MEKK2 mutant; percent response, % at 10 µM; 0.35% of 290,000 active; AID 1530; in the data active = percent response above about 24%, passing the limit was not always enough
MEKK2wt confirm = raises or lowers MEK5 binding to wildtype human MEKK2, retest. binding response (% of control), % at 10 µM. bead flow cytometry, Alexa488-MEK5 binding to MEKK2 WT; actives lie on both sides. AID 1892. 2.4% of 5,900 active. shares compounds with MEKK3 PB1 HTS; in the data active = binding response below about 16% or above about 210%; inactive = in between
MEKK2mut confirm = signal of MEK5 binding to mutant human MEKK2, retest. shares compounds with MEKK3 PB1 HTS. bead flow cytometry, Alexa488-MEK5 binding to MEKK2 mutant. percent response, % at 10 µM. 2% of 5,900 active. AID 1893; in the data active = percent response mostly above about 71%, no sharp cut-off; inactive = mostly below about 38%;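 also: higher means compound restores mutant binding toward wildtype level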
MEKK3 confirm = MEKK3-MEK5 PB1 inhibition, single concentration confirmation; binding response (% of control), % at 10 µM; 1.8% of 5,900 active; bead flow cytometry, Alexa488-MEK5 binding to MEKK3; active compounds read low; shares compounds with MEKK3 PB1 HTS;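 active = binding response below 72% of control, or above a set upper limit, though filed actives all read lower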;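 also: lower values mean stronger disruption of MEK5 binding to MEKK3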
Numbers stand for hits; [ ] = remark or other dose. In the library only some 3.2% were active in any assay of this set; here they are far more common.

`COCCN1C[C@@H](CO)O[C@@H](n2cnc3c(NCc4ccco4)ncnc32)C1` gave NRP1-CendR mod inactive and SKN-1 inh inactive.
`COc1ccc(-c2cc(NC=O)c3ncc(-c4cnn(C)c4)n3c2)cc1` gave NRP1-CendR mod inactive and SKN-1 inh inactive.
`COc1ccc(C2=CC(c3sccc3C)n3nnnc3N2)cc1` (stereo not drawn) gave MEKK3 PB1 HTS inactive, NRP1-CendR mod inactive, MEKK2 WT-MEK5 inactive, SKN-1 inh inactive and MEKK2mut PB1 HTS inactive.
Screening CCOc1ccc(C(=O)Nc2ccccc2CC)cc1[N+](=O)[O-] returned MEKK3 PB1 HTS 50[inhibitor], NRP1-CendR mod inactive, MEKK2 WT-MEK5 inactive, SKN-1 inh inactive, MEKK2mut PB1 HTS inactive, MEKK2wt confirm inactive, MEKK2mut confirm inactive and MEKK3 confirm inactive.
`Cc1ccc(CN2C(=O)CSCC2(C)C(=O)Nc2c(C)cccc2C)cc1` (stereo not drawn) gave NRP1-CendR mod inactive and SKN-1 inh inactive.
`CC(=O)Nc1ccc(-c2cc(C(=O)O)c3ccccc3n2)cc1` gave MEKK3 PB1 HTS 58.0[inhibitor], NRP1-CendR mod inactive, MEKK2 WT-MEK5 61.0[inhibitor], SKN-1 inh inactive, MEKK2mut PB1 HTS inactive, MEKK2wt confirm inactive, MEKK2mut confirm inactive and MEKK3 confirm inactive.
For CCc1ccc(Nc2nc3ccccc3c(=O)s2)cc1 the results were MEKK3 PB1 HTS inactive, NRP1-CendR mod inactive, MEKK2 WT-MEK5 inactive, SKN-1 inh inactive and MEKK2mut PB1 HTS inactive.
For O=C1OC2C(O)COC23OC(O)CCC13O (stereo not drawn) the results were NRP1-CendR mod inactive and SKN-1 inh inactive.
Screening COc1ccc(-n2c(C)cc(-c3csc(N)n3)c2C)cc1 returned MEKK3 PB1 HTS 128.0, NRP1-CendR mod inactive, MEKK2 WT-MEK5 inactive, SKN-1 inh inactive, MEKK2mut PB1 HTS inactive, MEKK2wt confirm inactive, MEKK2mut confirm inactive and MEKK3 confirm inactive.
Screening COC(=O)[C@]12CCCCC=C1N(CCc1ccc(OC)c(OC)c1)C(=O)[C@H](CC(=O)NCCCCc1ccccc1)C2 returned NRP1-CendR mod inactive and SKN-1 inh inactive.
CCc1ccc(NS(=O)(=O)c2cccs2)cc1 was read as MEKK3 PB1 HTS inactive, NRP1-CendR mod inactive, MEKK2 WT-MEK5 inactive, SKN-1 inh inactive, MEKK2mut PB1 HTS 39, MEKK2wt confirm inactive, MEKK2mut confirm inactive and MEKK3 confirm inactive.
For CC(NC(=O)COC(=O)c1ccc(Br)o1)c1ccccc1 (stereo not drawn) the results were NRP1-CendR mod inactive and SKN-1 inh inactive.
For C/C=C1\COC(C(=O)NCCCN2CCCC2=O)(C(F)(F)F)C=C1C=C(C)C (stereo not drawn) the results were MEKK3 PB1 HTS 78.0[inhibitor], NRP1-CendR mod inactive, MEKK2 WT-MEK5 inactive, SKN-1 inh inactive, MEKK2mut PB1 HTS inactive, MEKK2wt confirm inactive, MEKK2mut confirm inactive and MEKK3 confirm inactive.
Screening COc1ccc(NC(=O)c2cc(S(=O)(=O)Nc3ccc(OC)cc3)cs2)cc1 returned MEKK3 PB1 HTS inactive, NRP1-CendR mod inactive, MEKK2 WT-MEK5 inactive, SKN-1 inh inactive and MEKK2mut PB1 HTS inactive.
Screening COc1cccc(NC(=S)NCCN2CCOCC2)c1 returned MEKK3 PB1 HTS 141, NRP1-CendR mod inactive, MEKK2 WT-MEK5 inactive, SKN-1 inh inactive, MEKK2mut PB1 HTS inactive, MEKK2wt confirm inactive, MEKK2mut confirm inactive and MEKK3 confirm inactive.
COC(=O)N/N=C/c1cn(CCOc2ccccc2)c2ccccc12 was read as MEKK3 PB1 HTS -1.0[inhibitor], NRP1-CendR mod inactive, MEKK2 WT-MEK5 -17.0[inhibitor], SKN-1 inh inactive, MEKK2mut PB1 HTS inactive, MEKK2wt confirm inactive, MEKK2mut confirm inactive and MEKK3 confirm inactive.
`Cc1ccc(Cl)c(OC(=O)c2ccc(N3CCOCC3)c([N+](=O)[O-])c2)c1` gave MEKK3 PB1 HTS 137, NRP1-CendR mod inactive, MEKK2 WT-MEK5 inactive, SKN-1 inh inactive, MEKK2mut PB1 HTS inactive, MEKK2wt confirm inactive, MEKK2mut confirm inactive and MEKK3 confirm inactive.
`COc1ccc(CNS(=O)(=O)c2c(C(=O)N3CCCCCC3)c(C)n(C)c2C)cc1` gave MEKK3 PB1 HTS inactive, NRP1-CendR mod inactive, MEKK2 WT-MEK5 inactive, SKN-1 inh inactive and MEKK2mut PB1 HTS inactive.
Screening Cc1ccc(NC(NC(=O)OCCn2c([N+](=O)[O-])cnc2C)C(Cl)(Cl)Cl)cc1 (stereo not drawn) returned MEKK3 PB1 HTS inactive, MEKK2 WT-MEK5 inactive and MEKK2mut PB1 HTS inactive.
For COc1ccc(N/N=C(/C#N)S(=O)(=O)c2nsc(C)c2C#N)cc1 the results were MEKK3 PB1 HTS inactive, NRP1-CendR mod inactive, MEKK2 WT-MEK5 inactive, SKN-1 inh inactive and MEKK2mut PB1 HTS inactive.
Screening NC(CCc1ccccc1)c1csc(NC(=O)Nc2cccc(C(F)(F)F)c2)n1 (stereo not drawn) returned NRP1-CendR mod inactive and SKN-1 inh inactive.
`COCCCNC(=O)c1ccc2nc(Cc3ccc(OC)cc3)oc2c1` gave MEKK3 PB1 HTS 38[inhibitor], NRP1-CendR mod inactive, MEKK2 WT-MEK5 16[inhibitor], SKN-1 inh inactive, MEKK2mut PB1 HTS inactive, MEKK2wt confirm inactive, MEKK2mut confirm inactive and MEKK3 confirm inactive.
For Cc1noc(N)c1C1(O)C(=O)Nc2c(Cl)cc(Cl)cc21 (stereo not drawn) the results were MEKK3 PB1 HTS inactive, NRP1-CendR mod inactive, MEKK2 WT-MEK5 inactive, SKN-1 inh inactive and MEKK2mut PB1 HTS inactive.
CCc1ccc(Nc2n[n+](-c3ccccc3)c(-c3cc(OC)c(OC)cc3Br)s2)cc1 was read as MEKK3 PB1 HTS inactive, NRP1-CendR mod inactive, MEKK2 WT-MEK5 194, SKN-1 inh inactive, MEKK2mut PB1 HTS 77, MEKK2wt confirm 225, MEKK2mut confirm 75 and MEKK3 confirm inactive.
Screening CCCC(C)Sc1nc2c([nH]1)c(=S)n(C)c(=O)n2C (stereo not drawn) returned NRP1-CendR mod inactive and SKN-1 inh inactive.
COc1ccc(CC(=O)Nc2cc(C)ccn2)cc1 was read as MEKK3 PB1 HTS 42.0[inhibitor], NRP1-CendR mod inactive, MEKK2 WT-MEK5 inactive, SKN-1 inh inactive, MEKK2mut PB1 HTS inactive, MEKK2wt confirm inactive, MEKK2mut confirm inactive and MEKK3 confirm inactive.
`CC(=O)/C=C\c1ccccc1OC(=O)c1cc2ccccc2oc1=O` gave MEKK3 PB1 HTS inactive, NRP1-CendR mod inactive, MEKK2 WT-MEK5 inactive, SKN-1 inh inactive and MEKK2mut PB1 HTS inactive.
